This note sets out measurements from paper PMC7862700, “An all-to-all approach to the identification of sequence-specific readers for epigenetic DNA modifications on cytosine”.

Holding throughout (assay): DAPPL (digital affinity profiling via proximity ligation, sequencing); 10 mM Tris-HCl pH 7.5, 50 mM NaCl, 1 mM DTT, 4% glycerol, room temperature, 30 min; GST-TFs on glutathione beads, 16-mer random dsDNA library, 0.1% formaldehyde crosslink after washing; high values mean tight binding
Holding throughout (settings): protein: recombinant; tags: N-terminal GST; dsDNA, one strand shown

The target in one experiment is T1, ELK1 (Homo sapiens, UniProt P19419 1-428).
T1 sequence: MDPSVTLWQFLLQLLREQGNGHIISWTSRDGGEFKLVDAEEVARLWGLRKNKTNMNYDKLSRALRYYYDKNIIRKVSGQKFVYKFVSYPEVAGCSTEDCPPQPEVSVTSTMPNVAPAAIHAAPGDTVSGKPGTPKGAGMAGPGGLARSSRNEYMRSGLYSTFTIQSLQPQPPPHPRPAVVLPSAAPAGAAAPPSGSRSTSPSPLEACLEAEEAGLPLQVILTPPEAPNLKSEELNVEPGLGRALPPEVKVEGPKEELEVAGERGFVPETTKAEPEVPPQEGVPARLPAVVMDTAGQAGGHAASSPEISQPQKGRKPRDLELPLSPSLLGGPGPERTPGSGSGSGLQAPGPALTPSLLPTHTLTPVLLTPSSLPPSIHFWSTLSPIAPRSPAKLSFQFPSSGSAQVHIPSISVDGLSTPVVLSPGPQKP
The gist of the method: (§1)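 GST fusions of human transcription factors were expressed in yeast and captured with glutathione beads. Once given DNA barcodes and pooled alongside a tag-only sample, they were incubated for 30 min at room temperature with 200 nmole of a random double-stranded 16-mer DNA library in Tris/NaCl/DTT/glycerol buffer, then washed, crosslinked (0.1% formaldehyde), proximity-ligated, PCR-amplified and sequenced on an Illumina NextSeq500. The binding signal of each hexamer is its read frequency for a factor divided by its frequency for the tag-only sample.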

In a further experiment the target is T2, GABPA (Homo sapiens, UniProt Q06546 1-454).
T2 sequence: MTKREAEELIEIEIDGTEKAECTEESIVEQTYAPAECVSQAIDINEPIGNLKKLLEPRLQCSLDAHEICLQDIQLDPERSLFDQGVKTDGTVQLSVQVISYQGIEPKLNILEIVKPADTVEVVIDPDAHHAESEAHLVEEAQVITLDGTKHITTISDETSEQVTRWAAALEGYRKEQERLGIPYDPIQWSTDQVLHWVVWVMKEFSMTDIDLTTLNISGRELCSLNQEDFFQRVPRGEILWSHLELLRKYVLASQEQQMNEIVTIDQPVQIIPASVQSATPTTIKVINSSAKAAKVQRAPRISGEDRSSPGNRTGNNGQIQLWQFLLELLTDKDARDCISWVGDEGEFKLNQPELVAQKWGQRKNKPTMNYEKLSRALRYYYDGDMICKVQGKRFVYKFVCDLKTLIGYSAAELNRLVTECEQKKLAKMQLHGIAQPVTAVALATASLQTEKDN
An outline of the steps: as §1

In a further experiment the target is T3, ERG (Homo sapiens, UniProt P11308 1-479).
T3 sequence: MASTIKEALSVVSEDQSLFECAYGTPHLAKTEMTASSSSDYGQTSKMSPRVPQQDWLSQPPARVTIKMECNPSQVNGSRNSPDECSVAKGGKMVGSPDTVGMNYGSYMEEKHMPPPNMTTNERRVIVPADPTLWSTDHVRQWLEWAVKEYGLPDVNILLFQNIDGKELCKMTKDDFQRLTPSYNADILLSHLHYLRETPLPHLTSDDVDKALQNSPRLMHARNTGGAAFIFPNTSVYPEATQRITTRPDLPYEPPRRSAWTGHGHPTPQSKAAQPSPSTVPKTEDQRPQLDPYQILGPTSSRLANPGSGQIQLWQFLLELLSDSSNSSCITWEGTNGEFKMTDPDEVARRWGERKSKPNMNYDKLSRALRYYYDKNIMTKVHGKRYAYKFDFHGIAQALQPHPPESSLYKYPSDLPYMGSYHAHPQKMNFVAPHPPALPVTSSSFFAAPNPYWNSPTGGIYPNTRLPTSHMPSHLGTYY
The gist of the method:
as §1

In another experiment the target is ELF1 (Homo sapiens, UniProt P32519 1-619). The gist of the method: as §1
The target in another experiment is T4, EHF (Homo sapiens, UniProt Q9NZC4 1-300).
T4 sequence: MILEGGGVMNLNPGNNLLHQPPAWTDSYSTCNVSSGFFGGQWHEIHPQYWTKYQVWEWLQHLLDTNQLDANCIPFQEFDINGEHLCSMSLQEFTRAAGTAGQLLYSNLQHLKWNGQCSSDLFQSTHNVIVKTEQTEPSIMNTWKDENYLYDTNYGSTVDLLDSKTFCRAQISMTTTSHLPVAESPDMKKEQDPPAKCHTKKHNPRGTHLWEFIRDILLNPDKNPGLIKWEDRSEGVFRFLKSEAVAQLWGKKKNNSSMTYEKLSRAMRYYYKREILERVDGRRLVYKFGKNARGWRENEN
An outline of the steps: as §1

The next experiment has as its target SPIB (Homo sapiens, UniProt Q01892 1-262). An outline of the steps: as §1
A further experiment deals with T5, FEV (Homo sapiens, UniProt Q99581 1-238).
T5 sequence: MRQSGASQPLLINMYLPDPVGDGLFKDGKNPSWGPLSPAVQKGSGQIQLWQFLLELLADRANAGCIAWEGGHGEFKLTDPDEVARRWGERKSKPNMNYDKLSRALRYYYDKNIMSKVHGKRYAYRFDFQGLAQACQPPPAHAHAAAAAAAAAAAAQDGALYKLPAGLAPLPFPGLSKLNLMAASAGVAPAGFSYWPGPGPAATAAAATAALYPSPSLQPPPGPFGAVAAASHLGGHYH
An outline of the steps: as §1

The target of another experiment is ETV5 (Homo sapiens, UniProt P41161 1-510). An outline of the steps: as §1
For a further experiment, the target named is ELF4 (Homo sapiens, UniProt Q99607 1-663). The gist of the method:
as §1

Another experiment deals with T6, ELK4 (Homo sapiens, UniProt P28324-2 1-405).
T6 sequence: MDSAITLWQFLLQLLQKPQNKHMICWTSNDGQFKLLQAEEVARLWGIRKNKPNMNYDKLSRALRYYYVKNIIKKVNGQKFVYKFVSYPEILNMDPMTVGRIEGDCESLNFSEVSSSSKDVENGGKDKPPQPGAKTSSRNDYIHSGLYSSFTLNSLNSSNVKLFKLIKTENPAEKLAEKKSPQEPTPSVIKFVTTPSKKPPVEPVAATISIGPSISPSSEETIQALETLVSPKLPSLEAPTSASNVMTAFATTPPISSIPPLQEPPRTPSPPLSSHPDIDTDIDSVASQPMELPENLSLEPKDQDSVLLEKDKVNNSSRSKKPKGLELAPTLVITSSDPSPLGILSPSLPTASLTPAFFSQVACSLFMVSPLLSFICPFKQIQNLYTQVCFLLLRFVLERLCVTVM
An outline of the steps: as §1

For a further experiment, the target named is T7, ELF3 (Homo sapiens, UniProt P78545 1-371).
T7 sequence: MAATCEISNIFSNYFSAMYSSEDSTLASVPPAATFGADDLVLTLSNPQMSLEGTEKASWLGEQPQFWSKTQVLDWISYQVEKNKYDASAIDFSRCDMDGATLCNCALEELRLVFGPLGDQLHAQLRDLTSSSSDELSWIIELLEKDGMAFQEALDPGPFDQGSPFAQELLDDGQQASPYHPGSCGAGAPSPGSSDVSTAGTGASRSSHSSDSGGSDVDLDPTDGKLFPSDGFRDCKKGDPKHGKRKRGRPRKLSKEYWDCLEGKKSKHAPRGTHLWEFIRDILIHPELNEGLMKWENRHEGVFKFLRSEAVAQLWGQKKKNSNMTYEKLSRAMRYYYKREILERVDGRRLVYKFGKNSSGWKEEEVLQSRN
An outline of the steps: as §1

Another experiment addresses ETV1 (Homo sapiens, UniProt P50549 1-477). The gist of the method:
as §1

A further experiment concerns the target T8, ERF (Homo sapiens, UniProt P50548 1-548).
T8 sequence: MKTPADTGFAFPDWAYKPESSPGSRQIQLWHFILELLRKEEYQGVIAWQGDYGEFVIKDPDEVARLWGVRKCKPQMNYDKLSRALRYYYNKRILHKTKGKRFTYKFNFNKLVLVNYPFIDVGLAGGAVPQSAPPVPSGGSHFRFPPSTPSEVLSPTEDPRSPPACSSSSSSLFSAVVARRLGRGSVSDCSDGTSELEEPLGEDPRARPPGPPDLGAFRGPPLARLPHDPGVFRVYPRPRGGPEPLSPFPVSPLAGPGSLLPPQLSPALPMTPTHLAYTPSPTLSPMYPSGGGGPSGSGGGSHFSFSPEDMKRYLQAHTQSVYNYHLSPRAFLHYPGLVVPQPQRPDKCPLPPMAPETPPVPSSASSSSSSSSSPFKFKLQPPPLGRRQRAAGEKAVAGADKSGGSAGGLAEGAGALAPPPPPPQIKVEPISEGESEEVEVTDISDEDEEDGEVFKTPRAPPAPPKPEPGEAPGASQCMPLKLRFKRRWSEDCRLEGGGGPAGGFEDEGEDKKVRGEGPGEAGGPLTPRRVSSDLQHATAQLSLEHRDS
An outline of the steps:
as §1

Another experiment has as its target T9, ETV3L (Homo sapiens, UniProt Q6ZN32 1-361).
T9 sequence: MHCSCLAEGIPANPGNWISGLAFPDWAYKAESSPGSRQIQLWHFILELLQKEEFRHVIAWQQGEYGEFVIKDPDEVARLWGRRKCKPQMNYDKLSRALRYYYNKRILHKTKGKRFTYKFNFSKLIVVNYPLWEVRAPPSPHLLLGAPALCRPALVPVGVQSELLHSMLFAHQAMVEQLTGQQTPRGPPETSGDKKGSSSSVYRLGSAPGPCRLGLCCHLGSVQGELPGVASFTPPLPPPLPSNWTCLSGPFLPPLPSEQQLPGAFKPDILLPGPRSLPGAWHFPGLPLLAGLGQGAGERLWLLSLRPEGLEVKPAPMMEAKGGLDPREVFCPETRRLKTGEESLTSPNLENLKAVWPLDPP
An outline of the steps:
as §1

In a further experiment the target is T10, ETS2 (Homo sapiens, UniProt P15036 1-469).
T10 sequence: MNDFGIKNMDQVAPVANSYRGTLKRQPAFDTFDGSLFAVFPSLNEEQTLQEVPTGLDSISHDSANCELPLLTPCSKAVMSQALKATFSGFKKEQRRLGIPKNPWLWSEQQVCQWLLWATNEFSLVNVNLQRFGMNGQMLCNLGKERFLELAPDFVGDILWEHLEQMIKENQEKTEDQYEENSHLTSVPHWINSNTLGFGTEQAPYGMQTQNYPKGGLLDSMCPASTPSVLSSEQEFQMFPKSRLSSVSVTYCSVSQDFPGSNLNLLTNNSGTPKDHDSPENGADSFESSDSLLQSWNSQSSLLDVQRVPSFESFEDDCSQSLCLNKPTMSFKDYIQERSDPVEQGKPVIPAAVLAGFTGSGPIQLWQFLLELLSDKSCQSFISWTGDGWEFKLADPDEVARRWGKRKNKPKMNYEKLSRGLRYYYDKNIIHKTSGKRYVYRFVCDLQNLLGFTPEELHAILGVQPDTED
An outline of the steps:
as §1

Another experiment has as its target T11, SPDEF (Homo sapiens, UniProt O95238 1-335).
T11 sequence: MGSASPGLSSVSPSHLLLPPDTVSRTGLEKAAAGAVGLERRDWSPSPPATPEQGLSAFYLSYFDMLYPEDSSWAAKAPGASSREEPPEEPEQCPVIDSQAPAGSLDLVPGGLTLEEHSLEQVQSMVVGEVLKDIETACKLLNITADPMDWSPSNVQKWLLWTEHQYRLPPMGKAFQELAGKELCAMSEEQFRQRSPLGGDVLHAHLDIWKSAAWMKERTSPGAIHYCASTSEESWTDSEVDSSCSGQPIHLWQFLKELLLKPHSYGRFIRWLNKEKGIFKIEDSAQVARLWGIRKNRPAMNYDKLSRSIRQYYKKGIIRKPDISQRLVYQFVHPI
An outline of the steps:
as §1

A further experiment concerns the target T12, ETV3 (Homo sapiens, UniProt P41162-2 1-143).
T12 sequence: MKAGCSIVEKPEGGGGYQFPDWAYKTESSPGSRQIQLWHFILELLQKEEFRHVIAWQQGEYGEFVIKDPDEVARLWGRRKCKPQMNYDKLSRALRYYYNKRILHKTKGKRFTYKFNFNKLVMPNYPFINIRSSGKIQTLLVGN
An outline of the steps: as §1

The target of a further experiment is ETV6 (Homo sapiens, UniProt P41212 1-452). The gist of the method: as §1
ETV6, sequence (P41212 whole entry): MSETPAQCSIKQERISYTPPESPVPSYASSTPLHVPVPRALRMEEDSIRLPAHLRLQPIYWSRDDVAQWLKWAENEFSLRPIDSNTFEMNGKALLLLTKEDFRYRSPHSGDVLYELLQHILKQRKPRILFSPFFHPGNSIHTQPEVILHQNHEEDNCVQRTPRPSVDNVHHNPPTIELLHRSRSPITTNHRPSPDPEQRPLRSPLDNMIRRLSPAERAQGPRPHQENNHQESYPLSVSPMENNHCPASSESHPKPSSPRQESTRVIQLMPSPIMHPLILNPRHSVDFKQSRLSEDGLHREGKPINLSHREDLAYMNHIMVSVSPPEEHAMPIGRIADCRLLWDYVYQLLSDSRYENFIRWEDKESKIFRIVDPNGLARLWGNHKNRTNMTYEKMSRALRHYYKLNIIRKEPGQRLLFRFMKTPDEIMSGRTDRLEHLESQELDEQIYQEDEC

ETV1, sequence (P50549 whole entry): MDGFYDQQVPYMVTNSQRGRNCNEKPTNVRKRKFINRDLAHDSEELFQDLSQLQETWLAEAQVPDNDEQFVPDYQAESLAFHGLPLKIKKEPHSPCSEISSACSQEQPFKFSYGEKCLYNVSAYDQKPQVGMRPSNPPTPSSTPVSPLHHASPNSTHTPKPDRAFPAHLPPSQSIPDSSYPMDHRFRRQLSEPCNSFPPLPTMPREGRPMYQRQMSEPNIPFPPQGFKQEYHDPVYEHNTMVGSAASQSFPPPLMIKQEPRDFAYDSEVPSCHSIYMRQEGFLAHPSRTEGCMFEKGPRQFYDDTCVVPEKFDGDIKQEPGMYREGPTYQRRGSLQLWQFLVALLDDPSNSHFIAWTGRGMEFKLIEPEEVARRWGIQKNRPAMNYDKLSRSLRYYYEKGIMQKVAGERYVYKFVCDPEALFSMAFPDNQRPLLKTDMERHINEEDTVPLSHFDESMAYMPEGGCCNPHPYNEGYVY
ELF4, sequence (Q99607 whole entry): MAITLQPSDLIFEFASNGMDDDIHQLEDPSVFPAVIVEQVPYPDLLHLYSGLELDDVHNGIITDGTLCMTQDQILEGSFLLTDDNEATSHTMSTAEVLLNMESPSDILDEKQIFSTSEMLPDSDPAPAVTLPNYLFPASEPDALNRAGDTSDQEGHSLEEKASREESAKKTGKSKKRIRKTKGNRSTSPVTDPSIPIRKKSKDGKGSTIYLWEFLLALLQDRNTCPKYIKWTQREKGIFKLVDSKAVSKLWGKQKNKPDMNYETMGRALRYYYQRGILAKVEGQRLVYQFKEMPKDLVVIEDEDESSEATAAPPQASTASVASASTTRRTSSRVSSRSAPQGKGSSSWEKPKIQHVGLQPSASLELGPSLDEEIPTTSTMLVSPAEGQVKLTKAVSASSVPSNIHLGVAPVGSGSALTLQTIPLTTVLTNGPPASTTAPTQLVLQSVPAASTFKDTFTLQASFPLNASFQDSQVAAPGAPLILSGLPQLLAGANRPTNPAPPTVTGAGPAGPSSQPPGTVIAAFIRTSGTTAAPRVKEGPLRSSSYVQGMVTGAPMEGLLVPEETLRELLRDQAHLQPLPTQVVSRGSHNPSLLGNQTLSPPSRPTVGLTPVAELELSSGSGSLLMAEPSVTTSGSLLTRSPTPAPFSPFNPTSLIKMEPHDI
ELF1, sequence (P32519 whole entry): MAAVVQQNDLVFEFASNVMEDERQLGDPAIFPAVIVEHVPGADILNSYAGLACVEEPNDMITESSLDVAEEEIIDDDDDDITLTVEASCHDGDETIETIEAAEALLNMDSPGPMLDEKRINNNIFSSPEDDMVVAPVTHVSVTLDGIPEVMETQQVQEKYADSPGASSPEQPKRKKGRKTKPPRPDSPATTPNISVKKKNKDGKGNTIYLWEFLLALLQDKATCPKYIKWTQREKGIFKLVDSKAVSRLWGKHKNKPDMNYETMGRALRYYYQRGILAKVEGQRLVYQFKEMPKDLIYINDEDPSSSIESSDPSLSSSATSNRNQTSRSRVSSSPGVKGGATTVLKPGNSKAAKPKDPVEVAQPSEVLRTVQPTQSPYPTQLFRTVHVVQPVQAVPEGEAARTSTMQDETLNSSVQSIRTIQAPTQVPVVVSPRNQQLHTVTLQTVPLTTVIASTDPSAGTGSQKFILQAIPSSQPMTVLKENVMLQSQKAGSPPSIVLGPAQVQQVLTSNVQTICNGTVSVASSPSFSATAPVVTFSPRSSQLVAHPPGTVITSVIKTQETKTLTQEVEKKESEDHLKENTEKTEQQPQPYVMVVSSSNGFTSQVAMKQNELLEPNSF
ETV5, sequence (P41161 whole entry): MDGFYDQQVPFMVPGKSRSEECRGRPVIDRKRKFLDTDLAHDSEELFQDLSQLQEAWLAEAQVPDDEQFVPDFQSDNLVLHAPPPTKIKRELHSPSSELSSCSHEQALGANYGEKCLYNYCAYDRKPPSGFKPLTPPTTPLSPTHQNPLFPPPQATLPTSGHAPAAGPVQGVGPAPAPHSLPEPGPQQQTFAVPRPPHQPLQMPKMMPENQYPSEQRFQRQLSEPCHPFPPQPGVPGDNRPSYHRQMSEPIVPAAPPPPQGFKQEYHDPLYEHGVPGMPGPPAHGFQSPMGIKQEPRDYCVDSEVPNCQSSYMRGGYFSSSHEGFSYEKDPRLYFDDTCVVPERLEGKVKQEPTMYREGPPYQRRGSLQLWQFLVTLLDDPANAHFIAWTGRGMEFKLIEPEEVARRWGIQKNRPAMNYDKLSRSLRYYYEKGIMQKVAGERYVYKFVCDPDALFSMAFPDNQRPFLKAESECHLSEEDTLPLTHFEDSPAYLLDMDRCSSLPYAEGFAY
SPIB, sequence (Q01892 whole entry): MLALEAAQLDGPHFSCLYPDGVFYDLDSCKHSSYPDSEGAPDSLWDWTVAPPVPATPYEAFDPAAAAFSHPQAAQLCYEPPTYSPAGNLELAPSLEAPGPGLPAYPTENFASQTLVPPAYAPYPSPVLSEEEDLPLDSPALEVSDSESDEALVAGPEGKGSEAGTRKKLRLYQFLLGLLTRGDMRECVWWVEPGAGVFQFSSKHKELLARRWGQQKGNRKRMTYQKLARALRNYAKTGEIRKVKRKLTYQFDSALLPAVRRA

For TGATAC, the binding signal is 1.17 fold enrichment (6-mer frequency, TF over GST control) with ELK1; 1.16 fold enrichment (6-mer frequency, TF over GST control) with GABPA; 1.13 fold enrichment (6-mer frequency, TF over GST control) in the experiment with ERG; 1.14 fold enrichment (6-mer frequency, TF over GST control) with ELF1; 1.11 fold enrichment (6-mer frequency, TF over GST control) in the experiment with EHF; 1.12 fold enrichment (6-mer frequency, TF over GST control) in the experiment with SPIB. Also, the binding signal with FEV was 1.21 fold enrichment (6-mer frequency, TF over GST control); with ETV5, 1.1 fold enrichment (6-mer frequency, TF over GST control); in the experiment with ELF4, 1.13 fold enrichment (6-mer frequency, TF over GST control); with ELK4, 1.29 fold enrichment (6-mer frequency, TF over GST control); with ELF3, 1.16 fold enrichment (6-mer frequency, TF over GST control); with ETV1, 1.08 fold enrichment (6-mer frequency, TF over GST control). Besides, the binding signal with ERF was 1.13 fold enrichment (6-mer frequency, TF over GST control); in the experiment with ETV3L, 1.07 fold enrichment (6-mer frequency, TF over GST control); in the experiment with ETS2 it was 1.1 fold enrichment (6-mer frequency, TF over GST control); with SPDEF, 1.17 fold enrichment (6-mer frequency, TF over GST control); with ETV3 it was 1.1 fold enrichment (6-mer frequency, TF over GST control); with ETV6 it was 1.1 fold enrichment (6-mer frequency, TF over GST control).
